ALDH1A1 inh: qHTS Assay for Inhibitors of Aldehyde Dehydrogenase 1 (ALDH1A1). Potency, µM (highest dose often 75.3 µM), inactives show at the top dose activity, negative = inhibition, hits mostly inhibitors. AID 1030, 2008. Aldehyde dehydrogenase 1A1 (Homo sapiens), P00352. Purified ALDH1A1, NADH fluorescence, propionaldehyde substrate. 220,000 tested, 7.3% active;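 also: potency is read from the fitted curve at half-maximal effect; plate controls were no enzyme wells and a reference inhibitor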
IMPase cell inh: qHTS Assay for Identifying the Cell-Membrane Permeable IMPase Inhibitors; Inositol monophosphatase 1 (Rattus norvegicus), P97697; CHO-M1 cells, IP1 accumulation, HTRF TR-FRET ratio; inhibition (IP1 accumulation), % at 46.1 µM; 120,000 tested, under 10 active; active = well fitted curve in the direction sought with a large enough effect in the signal ratio, not every such curve was filed as active; inconclusive = small, poorly fitted or top-dose-only effect, or a change in a side signal; inactive = no such curve, though single readings can be large or run the other way; the % refers to the signal ratio;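 also: cells stimulated with carbachol in lithium chloride buffer; plate controls were DMSO basal wells for no effect and reference inhibitor wells for full effect; higher means more IMPase inhibition seen as more IP1 and lower FRET ratio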
Target sequence (P97697 whole entry, looked up): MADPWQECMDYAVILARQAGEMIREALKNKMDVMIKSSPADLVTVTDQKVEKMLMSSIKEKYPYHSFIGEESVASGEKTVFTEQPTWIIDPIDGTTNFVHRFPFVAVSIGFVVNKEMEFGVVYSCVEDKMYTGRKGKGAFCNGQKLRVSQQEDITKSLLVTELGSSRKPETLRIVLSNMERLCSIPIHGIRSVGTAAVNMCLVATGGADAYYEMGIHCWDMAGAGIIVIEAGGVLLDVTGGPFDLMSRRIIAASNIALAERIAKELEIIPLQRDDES
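The IP-One HTRF competitive assay in carbachol-stimulated CHO-M1 cells quantifies cellular IP1. Compounds spanned up to 46 uM final, and activity is expressed as AC50 from concentration-response fits of the ratio and donor data.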
HPGD inh: qHTS Assay for Inhibitors of HPGD (15-Hydroxyprostaglandin Dehydrogenase); purified HPGD, NADH fluorescence kinetic, PGE2 substrate; 15-hydroxyprostaglandin dehydrogenase [NAD(+)] (Homo sapiens), P15428; Potency, µM, without a hit: at the highest dose activity change, negative = inhibition, usual class: inhibitors; 150,000 tested, 4.3% active; also: potency is read from the fitted curve at half-maximal effect
Target sequence (P15428 whole entry, looked up): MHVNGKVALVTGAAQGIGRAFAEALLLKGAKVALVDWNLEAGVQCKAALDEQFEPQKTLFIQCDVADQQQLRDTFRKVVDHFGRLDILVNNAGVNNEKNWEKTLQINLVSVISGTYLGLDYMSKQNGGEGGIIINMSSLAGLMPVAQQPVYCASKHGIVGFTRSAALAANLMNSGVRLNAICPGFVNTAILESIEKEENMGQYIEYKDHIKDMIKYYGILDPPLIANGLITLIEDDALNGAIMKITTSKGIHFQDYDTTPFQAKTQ
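NADH formation kinetics: reaction with 30 uM PGE2 and 1 mM NAD+ (final), 20 nM enzyme, Tris-HCl pH 8 with Tween 20, after 15 min compound preincubation at room temperature. Fluorescence change, last versus first of five reads.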
* hit, by the source's call; ? = inconclusive; . = no result given; [ ] = another dose, or the depositor's remark. Hits are enriched below; roughly 9% of the tested compounds scored in any of these assays. Unless noted, calls follow the shape of the dose curve; as a rule, active = well fitted inhibition curve with a large enough effect (not every such curve was filed as active); inconclusive = small, poorly fitted or top-dose-only effect, or another doubt; inactive = no such curve, though single readings can be large or run the other way. Unless noted, % is scaled to controls: 0 for no effect and ±100 for the full control effect.

SMILES	ALDH1A1 inh	IMPase cell inh	HPGD inh
COc1ccc(C2C(C(=O)Nc3ccccc3)=C(C)N=C3SCC(=O)N32)cc1 (stereo not drawn)	?	0	-9%
N#Cc1c(N)nc(SCC(=O)C23CC4CC(CC(C4)C2)C3)c(C#N)c1-c1ccc(Cl)cc1	?	-6	?
CCOC(=O)C1CCCN(C(=O)c2ccc(OCC)cc2)C1 (stereo not drawn)	-12%	-14	14µM*
Cc1ccc(OCCOC(=O)Cn2nc(C)c([N+](=O)[O-])c2C)cc1	-8%	.	.
CCOc1ncccc1C(=O)OCC(=O)Nc1ccc(C)c(S(=O)(=O)N(C)C)c1	-3%	.	.
O=C(CCCCCn1c(=O)[nH]c2ccsc2c1=O)N1CCCCC1	-1%	-11[1.84 µM]	14µM*
O=c1oc2ccc3ccccc3c2cc1-c1nnc(Nc2cccc(C(F)(F)F)c2)s1	.	3	.
CC/C(=N\NC(=O)C(N)=O)c1ccccc1O	8%	.	-14%
Cc1cccc(OCC(=O)N/N=C/C=C/c2ccco2)c1	?	.	-7%
CCOc1ccc(C(=O)CCNC(Cc2cnc[nH]2)C(=O)O)cc1 (stereo not drawn)	1.6µM*	1	-3%
CCOC(=O)C1=C(C)C(c2ccc(OC)cc2)NC(=S)N1 (stereo not drawn)	2.2µM*	3	-9%
COc1ccc(CNS(=O)(=O)c2cccc(S(=O)(=O)N3CCOCC3)c2)cc1	?	1	-5%
CC(=O)c1cccc(NC(=O)COC(=O)c2ccc3c(c2)OCCO3)c1	3%	.	.
COC(=O)Cn1cc(/C=C(/C#N)C(=O)N2CCOCC2)c2ccccc21	0%	.	.
COc1ccccc1-n1ccnc1SCC(=O)NCc1ccco1	5%	.	.
CCCC(=O)OCC(=O)Nc1cc(C(C)(C)C)nn1-c1ccccc1	-2%	-6	?
O=C(NCCC1=CCCCC1)C1CCN(C(=O)Cc2ccccc2)CC1	5µM*	.	.
CCCCC(CC)C(=O)Nc1ncc([N+](=O)[O-])s1 (stereo not drawn)	3%	.	.
Cc1ccc(CNCc2cccnc2)s1	16%	.	.
O=[N+]([O-])c1ccc(CN2CCSCC2)cc1	-13%	.	.
c1ccc(CNc2oc(-c3ccccc3)nc2-c2cccc3ccccc23)cc1	?	.	-27%
CCCCCCOC1(c2ccccc2)OC(=O)c2ccccc21 (stereo not drawn)	6%	14	-11%
Cc1ccc(OCC(=O)N2N=C(C(F)(F)F)CC2(O)C(C)(C)C)cc1C (stereo not drawn)	-3%	-2	-5%
Cn1ccnc1SCC(=O)Nc1cccc(S(=O)(=O)N2CCCCCC2)c1	-6%	.	.
CCOC(=O)c1snc(-c2ccc(F)cc2)c1N	10µM*	1	?
SMILES	ALDH1A1 inh	IMPase cell inh	HPGD inh
O=C(CN1C2CCCC1CC(NC(=O)c1ccccc1)C2)Nc1nccs1 (stereo not drawn)	?	5	0%
COc1ccccc1-n1c(SCC(=O)Nc2ccccc2F)nc2[nH]ncc2c1=O	?	4	-8%
Cc1cc(Cl)ccc1OCC(=O)Nc1nc(N)nc(N)n1	15%[13.5 µM]	.	-7%
Cc1cc(C(=O)COC(=O)c2ccc([N+](=O)[O-])o2)c(C)n1CC1CCCO1 (stereo not drawn)	16µM*	.	.
O=c1c2ccccc2nc(-c2ccc(F)cc2)n1NCc1ccccc1O	3%	.	.
COc1ccc(/C=N/NC(=O)c2ccncc2)cc1COc1ccc(NC(C)=O)cc1	-9%	.	.
COc1cc2c(cc1OC)C(C(C(=O)N(CCc1ccc(OC)c(OC)c1OC)CCc1ccc(OC)c(OC)c1OC)c1ccccc1)=NCC2 (stereo not drawn)	?	.	-29%
CCOC(=O)CN1C(=O)C(O)(CC(=O)c2cccc(OC)c2)c2ccccc21 (stereo not drawn)	0.28µM*	-9	0%
CCn1c(SCC(=O)NCc2ccccc2)nc2ccccc2c1=O	5%	-7	-9%
COc1ccccc1/C=N/NC(=O)c1cccc(NC(=O)c2ccccc2Cl)c1	20µM*	.	.
O=Cc1ccccc1OCCOc1ccccc1C=O	20µM*	25	?
Cn1c(=O)c2c(nc(Br)n2C/C=N/NC(N)=S)n(C)c1=O	2%	.	.
COc1ccc(NC(=O)C(c2ccc(OC)cc2)N(C)C(=O)CC2NC(=O)NC2=O)cc1 (stereo not drawn)	9%	-8	-10%
Cc1cccc(Nc2nnc(SCC(=O)Nc3ccccc3[N+](=O)[O-])s2)c1C	1.3µM*	.	?
CCc1ccc(N/C(SC)=C(/C#N)C(N)=O)cc1	6%	10	-14%
O=S(=O)(c1ccccc1)c1nc(-c2ccco2)oc1N1CCCCCC1	0.2µM*	4	?
O=c1ccnc2n1COCS2	-3%	.	.
CCCCCCCCCCCC(=O)NC1CCS(=O)(=O)C1 (stereo not drawn)	6%	.	.
Cc1ccc(S(=O)(=O)NC(CC(=O)N2CCc3ccccc32)c2ccco2)cc1 (stereo not drawn)	14µM*	14	-3%
Cc1cc(C)n(-c2nc3c(c(=O)[nH]c(=O)n3C)n2Cc2cccc(Br)c2)n1	0%	-11	16µM*
O=C(O)CCC/C=C\C[C@@H]1C(/C=C/[C@@H](O)COc2cccc(C(F)(F)F)c2)[C@@H](O)C[C@@H]1O (stereo partly drawn)	3%	.	.
C/[N+]([O-])=C\CC(=O)c1ccc(-c2ccccc2)cc1	28µM*	.	.
O=C(CCC(=O)OCCCC(F)(F)C(F)(F)F)Nc1ccc(Cl)cc1Cl	2%	3	-24%
Cc1ccc(N(CCC#N)C(=O)CSc2ccc3c(c2)OCCO3)cc1	?	11	-11%
CCn1cc(CNC(=O)c2c(-c3c(Cl)cccc3Cl)noc2C)c(C)n1	6%	.	-8%
SMILES	ALDH1A1 inh	IMPase cell inh	HPGD inh
CN(C(=O)Cc1noc2ccccc12)c1ccccc1	-1%	.	-13%
CCOC(=O)c1[nH]c2c(c1C)C(=O)CC(c1ccco1)C2 (stereo not drawn)	?	2	-19%
CCCN1Cc2cccc(C(=O)Nc3ccc(C)cc3)c2C1=O	20%	-1	-13%
CC(NC(=O)CCN1N=C(c2ccccc2)CCC1=O)c1ccc2c(c1)OCCO2 (stereo not drawn)	-3%	.	.
NC(=O)c1ccc(-n2nnnc2SCc2ccccc2)cc1	5%	-1	-17%
Cc1oc(/N=C/c2c(O)ccc3ccccc23)c(C#N)c1C	35µM*	7	-13%
O=C(Nc1ccccc1CC[N+](=O)[O-])N1CCN(c2ccccc2)CC1	8.9µM*	.	.
Cc1cc(NC(=O)c2ccc([N+](=O)[O-])o2)ccc1NC(=O)c1ccco1	25µM*	.	.
COc1cccc(C2=NOC(C(=O)Nc3ccccc3SC)C2)c1 (stereo not drawn)	-14%	-1	-6%
Cc1cccc(-[n+]2c(C)cc(C)c3c(=O)[nH]c(=O)[nH]c32)c1	?	-7	?
COc1cc2c(cc1OC)-c1nnc(-c3ccco3)n1C1(CCCC1)C2	?	-7	?
O=C(CCS(=O)(=O)Cc1ccccc1F)N1CCc2ccccc2C1	3.5µM*	-9	-10%

Bioassay records: PubChem BioAssay, National Center for Advancing Translational Sciences (NCATS)
